This note sets out measurements from PubChem BioAssay (NCATS).

Assay [1] concerns the target Lysosomal acid glucosylceramidase (Homo sapiens) (UniProt P04062). Kind of assay: Glucocerebrosidase-p2 (AID 348; in the data active means potency below about 10 µM; further: potency means the concentration at half of the fitted maximal effect). As to conditions: purified GBA, blue fluorogenic substrate, 40 min. In a few lines: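 Compounds titrated from 0.6 nM upwards against 0.2 nM enzyme in pH 5.9 citric acid/KH2PO4, taurocholate, tween-20; blue fluorogenic substrate 80 uM, 40 min room temperature, stopped and read Ex 365/Em 440 for AC50.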

Assay [2] in a line: AP1 Signaling Pathway (AID 357; active means well fitted curve in either direction with a large enough effect, not every such curve was filed as active;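 further: ME-180 reporter cells stimulated with EGF at its EC50 level; on the % scale 0 is the no-effect control and ±100 the full control effect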). As to conditions: ME-180 AP-1-bla reporter, EGF-induced, beta-lactamase ratio, 5 h; at 7.69 µM (top of the series) unless noted. In a few lines:
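In this screen, ME-180 cells in Opti-MEM with 0.5% dialyzed FBS received EC50 EGF and compound titrations for 5 h. AP-1 reporter beta-lactamase was detected via CCF4 ratio, giving AC50 for positive and negative modulators.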

Assay [3] is described as follows: NFAT Signaling Pathway (AID 444; active means well fitted curve in either direction with a large enough effect, not every such curve was filed as active;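 further: carbachol stimulus at about its EC50 of 1 µM final; on the % scale 0 is the no-effect control and ±100 the full control effect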). To be noted: Jurkat NFAT-bla M1, carbachol, beta-lactamase ratio, 5 h; at 7.69 µM (top of the series) unless noted. In a few lines: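 Jurkat cells carrying an NFAT-driven β-lactamase reporter and co-transfected muscarinic M1 receptor were treated with compound plus carbachol (1 uM final, an EC50 level) for 5 h at 37 °C. CCF4 loading followed for 1 h at RT; 460/530 nm ratio gave %activity.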

The nature of assay [4]: Stat Signaling Pathway (AID 446; active means well fitted curve in either direction with a large enough effect, not every such curve was filed as active;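 further: ME-180 cervical cancer cells given 40 pM IL-6 alongside compound; SIE-controlled beta-lactamase reporter measured as 460/530 nm FRET emission ratio; on the % scale 0 is the no-effect control and ±100 the full control effect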). As to conditions: ME-180 (cervical carcinoma) SIE beta-lactamase reporter, IL-6 stimulated, 5 h; at 7.69 µM (top of the series) unless noted. In a few lines:
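ME-180 SIE-bla cells; overnight plating; cpd + IL-6 40 pM, 5 h, 37 C; LiveBLAzer 2.5 h RT; 460/530 nm emission ratio. Normalized to 300 pM IL-6 and 125 nM JAK inhibitor controls.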

The target of assay [5] is Glucocorticoid receptor (Homo sapiens) (UniProt P04150). Put plainly: GR-GFP Redistribution (AID 450;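 active means compounds whose dose series gives a full or clear partial fitted curve of increased nuclear translocation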; further: potency means the concentration at half of the fitted maximal effect). To be noted: U2OS GR-GFP nuclear translocation, laser cytometry, 2 h.
Glucocorticoid receptor (Homo sapiens), sequence (P04150 whole entry, looked up): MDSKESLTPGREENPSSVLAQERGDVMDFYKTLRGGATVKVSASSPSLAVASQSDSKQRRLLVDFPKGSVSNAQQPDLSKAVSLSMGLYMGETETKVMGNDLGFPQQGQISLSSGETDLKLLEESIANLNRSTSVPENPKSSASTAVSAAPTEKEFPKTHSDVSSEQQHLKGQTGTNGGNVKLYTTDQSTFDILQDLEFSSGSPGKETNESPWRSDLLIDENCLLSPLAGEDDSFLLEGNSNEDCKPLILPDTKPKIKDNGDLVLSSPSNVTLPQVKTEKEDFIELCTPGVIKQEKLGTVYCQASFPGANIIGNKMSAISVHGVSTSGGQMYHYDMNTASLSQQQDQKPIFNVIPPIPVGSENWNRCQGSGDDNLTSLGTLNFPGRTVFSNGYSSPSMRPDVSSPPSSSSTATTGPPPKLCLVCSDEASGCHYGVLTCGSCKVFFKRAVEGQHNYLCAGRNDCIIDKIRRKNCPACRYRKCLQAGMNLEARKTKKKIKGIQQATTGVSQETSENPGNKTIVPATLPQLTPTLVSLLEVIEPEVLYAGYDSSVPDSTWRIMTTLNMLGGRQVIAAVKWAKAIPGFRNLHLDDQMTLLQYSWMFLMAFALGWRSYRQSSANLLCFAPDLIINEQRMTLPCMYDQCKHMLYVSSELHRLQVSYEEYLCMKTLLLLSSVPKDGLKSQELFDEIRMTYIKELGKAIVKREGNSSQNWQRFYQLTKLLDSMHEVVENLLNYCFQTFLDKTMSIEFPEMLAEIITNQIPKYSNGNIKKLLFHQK
Assay [6] shares this target. Kind of assay: GR-EFC Redistribution (AID 451; calls by dose curve; further: potency means the concentration at half of the fitted maximal effect). To be noted: CHO-K1 GR-EFC translocation, beta-gal luminescence, 2 h. In a few lines:
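CHO-K1 cells stably expressing nuclear-localized β-gal enzyme acceptor and GR fused C-terminally to the enzyme donor fragment; ligand-driven nuclear translocation restores β-gal by complementation. Compounds titrated up to 46 uM final, 2 h at 37 °C; luminescence read.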

In assay [7] the target is Mitogen-activated protein kinase 10 (Mus musculus) (UniProt Q61831). Put plainly: JNK3 AlphaScreen Assay (AID 530; active means well fitted curve in either direction with a large enough effect, not every such curve was filed as active;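 further: kinase came from lysate of stimulated human HepG2 cells; signal reports phosphorylation of biotinylated GST-cJun 1-79 at Ser73 with 10 µM ATP; on the % scale 0 is the no-effect control and ±100 the full control effect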). As to conditions: JNK3 lysate, c-Jun phosphorylation; series mostly up to 57.1 µM. In a few lines:
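JNK3 came from HepG2 lysates pre-activated with IL-1beta and TNF-alpha and phosphorylated biotinylated GST-cJun (1-79) at 10 uM ATP, pH 7.6, room temperature. Compounds were titrated. AlphaScreen signal used anti-phospho-cJun (Ser73) antibody.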
A general note: Alpha assays give light when donor and acceptor beads are brought close together.

Assay [8] concerns the target 3',5'-cyclic-AMP phosphodiesterase 4B (Homo sapiens) (UniProt Q07343). Put plainly: qHTS Assay for Inhibitors of PDE-IV (AID 607; active means well fitted activation curve with a large enough effect in the main read-out, with a control signal flat, not every such curve was filed as active; further: % of control where 0% means no effect). As to conditions: HEK293 ACTOne CNG channel cells, membrane potential fluorescence; series mostly up to 22.9 µM. In a few lines:
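ACTOne HEK293 cells carry a modified cAMP-gated CNG channel and express endogenous PDE4; plated 1000 cells/well, compounds up to 22.9 uM final. Membrane-potential dye fluorescence (ex 535/em 590) was read; parental cells received 10 uM forskolin + 100 uM RO 20-1724.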

The target of assay [9] is Cytochrome P450 3A4 (Homo sapiens) (UniProt P08684). Kind of assay: qHTS Assay for Activators of Cytochrome P450 3A4 (AID 885). Further: nearly all actives have a fitted effect of over 65% in size. As to conditions: recombinant CYP3A4, Luciferin-PPXE luminescence, 60 min; series mostly up to 57.1 µM. In a few lines: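 20nM CYP3A4 + 25uM Luciferin-PPXE (=KM), 200mM KPO4; cpd 10 min RT; NADPH regen, 60 min RT; stop w/ detection buffer, 20 min; luminescence. Normalized to 57 uM ketoconazole.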
Cytochrome P450 3A4 (Homo sapiens), sequence (P08684 whole entry, looked up): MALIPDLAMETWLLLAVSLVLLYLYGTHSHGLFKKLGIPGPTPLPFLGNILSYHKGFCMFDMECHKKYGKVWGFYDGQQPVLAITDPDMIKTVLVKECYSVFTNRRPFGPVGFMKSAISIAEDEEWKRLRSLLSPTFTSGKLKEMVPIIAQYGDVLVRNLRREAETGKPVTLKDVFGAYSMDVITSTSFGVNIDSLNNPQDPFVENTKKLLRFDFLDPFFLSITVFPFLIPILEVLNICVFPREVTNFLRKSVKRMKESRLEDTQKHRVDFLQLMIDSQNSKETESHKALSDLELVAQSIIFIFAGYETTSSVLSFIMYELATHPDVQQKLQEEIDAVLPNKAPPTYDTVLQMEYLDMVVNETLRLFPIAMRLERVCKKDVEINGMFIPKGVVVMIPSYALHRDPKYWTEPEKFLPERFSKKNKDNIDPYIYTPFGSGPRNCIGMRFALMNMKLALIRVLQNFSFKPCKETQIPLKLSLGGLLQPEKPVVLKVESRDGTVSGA

Assay [10] is described as follows: qHTS Assay for Lipid Storage Modulators (AID 1519; calls by dose curve). As to conditions: Drosophila S3 cells, BODIPY lipid droplet/cell ratio, laser cytometry, cells loaded with oleic acid; for activity change, negative = inhibition: at 57.5 µM (top of the series). In a few lines:
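Cells seeded at 5,000 per well were treated with compounds over a concentration series and loaded with oleic acid (400 uM, as added). Lipid droplet fluorescence (488 nm excitation, 500-530 nm channel) was read by laser-scanning cytometry and normalized to 20 uM Triacsin C.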
In general terms: In qHTS, concentration-response curves come from the screen itself.

The target of assay [11] is Dual specificity protein kinase CLK4 (Homo sapiens) (UniProt Q9HAZ1). Put plainly: qHTS Assay for Inhibitors of CDC-like Kinase 4 (Kinase-Glo Assay) (AID 1770). Further: nearly all actives have a fitted effect of over 65% in size. Further: potency means the concentration at half of the fitted maximal effect. As to conditions: recombinant Clk4, Kinase-Glo ATP depletion luminescence; series mostly up to 66.7 µM. In a few lines: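 Substrate mix (RS peptide 100 uM, ATP 1 uM) dispensed, compound pinned in, then Clk4 added to 25 nM final. Incubated 4.5 h at RT; Kinase-Glo reagent added, luminescence read after 5 min.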
Dual specificity protein kinase CLK4 (Homo sapiens), sequence (Q9HAZ1 whole entry, looked up): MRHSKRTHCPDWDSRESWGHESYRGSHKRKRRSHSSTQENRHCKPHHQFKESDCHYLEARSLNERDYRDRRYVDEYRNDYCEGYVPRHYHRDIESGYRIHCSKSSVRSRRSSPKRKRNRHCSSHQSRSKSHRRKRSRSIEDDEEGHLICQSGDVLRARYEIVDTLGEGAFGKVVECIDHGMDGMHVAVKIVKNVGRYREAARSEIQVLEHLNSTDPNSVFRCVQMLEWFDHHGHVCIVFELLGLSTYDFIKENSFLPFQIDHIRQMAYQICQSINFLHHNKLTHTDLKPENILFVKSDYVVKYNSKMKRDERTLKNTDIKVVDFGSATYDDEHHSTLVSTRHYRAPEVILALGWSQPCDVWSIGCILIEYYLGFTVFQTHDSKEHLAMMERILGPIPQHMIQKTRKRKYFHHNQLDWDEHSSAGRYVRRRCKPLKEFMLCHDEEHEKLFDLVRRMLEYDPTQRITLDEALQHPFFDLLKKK

For assay [12] the target is unchanged. Kind of assay: qHTS Assay for Inhibitors of CDC-like Kinase 4 (ADP-Glo Assay) (AID 1771). Further: nearly all actives have a fitted effect of over 70% in size. Further: potency means the concentration at half of the fitted maximal effect. As to conditions: recombinant CLK4, ADP-Glo luminescence; series mostly up to 80 µM. The gist of the method:
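Clk4 (25 nM) was incubated 1 hr at room temperature with 100 uM RS repeat peptide and 1 uM ATP in buffer with 2 mM MgCl2, 0.5 mM EGTA, 2.5 mM DTT. ADP formed was quantified by ADP-Glo luminescence.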

Assay [13] has the same target. Kind of assay: qHTS Assay for Inhibitors of CDC-like Kinase 4 (ADP-FP Assay) (AID 1795). Further: nearly all actives have a fitted effect of over 60% in size. Further: potency means the concentration at half of the fitted maximal effect. To be noted: Transcreener ADP fluorescence polarization; series mostly up to 50 µM. The gist of the method:
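Clk4 6.25 nM; RS peptide 100 uM; ATP 1 uM; 25 mM Tris pH 7.5, 10 mM MgCl2; 1 h reaction. ADP detected via antibody/orange tracer FP displacement; TG003 positive control.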

Assay [14] concerns the target Ubiquitin carboxyl-terminal hydrolase 1 (Homo sapiens) (UniProt O94782). Kind of assay: Inhibitors of USP1/UAF1: Pilot qHTS (AID 504865).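 Further: rhodamine fluorescence freed from ubiquitin-rhodamine substrate followed over time; top concentration of the series differs between compounds; on the % scale 0 is the no-effect control and ±100 the full control effect; nearly all actives have a fitted effect of over 35% in size.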 As to conditions: purified USP1/UAF1, Ub-rhodamine cleavage fluorescence; series mostly up to 54.9 µM. The gist of the method:
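In 50mM HEPES pH 7.8 containing 0.5mM EDTA, 1mM TCEP, 0.1 mg/ml BSA and 0.01% Tween-20, 1nM USP1/UAF1 is exposed to compound for 15 min, then Ub-Rho (150nM final) is added and fluorescence is read over time.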

The nature of assay [15]: Primary qHTS for small molecule stabilizers of the endoplasmic reticulum resident proteome: Secreted ER Calcium Modulated Protein (SERCaMP) assay (AID 1508630). Further: on the % scale 0 is the no-effect control and ±100 the full control effect. As to conditions: SH-SY5Y GLuc-SERCaMP (Gaussia luciferase released on ER calcium loss) secretion, thapsigargin, luminescence; series mostly up to 38.4 µM. The gist of the method:
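GLuc-SERCaMP-expressing SH-SY5Y cells, pretreated 16 h with compound, are challenged with thapsigargin to empty ER calcium stores; after 4 h, coelenterazine is added directly to the medium and luminescence is imaged.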

Assay [16] has as its target Cytochrome P450 2C9 (Homo sapiens) (UniProt P11712). Kind of assay: qHTS Assay for Inhibitors and Substrates of Cytochrome P450 2C9 (AID 883). Further: potency means the concentration at half of the fitted maximal effect; nearly all actives have a fitted effect of over 60% in size. As to conditions: recombinant CYP2C9, luciferin-H luminescence, 60 min; series mostly up to 57.1 µM. The gist of the method: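 Human CYP2C9 (10nM) hydroxylated Luciferin-H (100uM, at its KM) to luciferin in 25mM KPO4. Compound was preincubated 10 min at 37C, then NADPH regeneration started a 60 min reaction at 37C. Luminescence was read after detection reagent, normalized to 57uM sulphaphenazole.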

The mark [17] stands for this setting: measured here: cell count channel max response.
Where [18] appears, read: measured here: lipid channel max response.

Structures are written as SMILES. Records with an inconclusive call do not appear. Activity calls are given as the source filed them. Unless noted, the call rests on the fitted dose curve; in most records, active means well fitted curve in the direction sought with a large enough effect; inconclusive means small, poorly fitted or top-dose-only effect, or another doubt; inactive means no such curve, though single readings can be large; an effect the other way counts as inactive or inconclusive. Bounds are passed on as bounds.

Ubiquitin carboxyl-terminal hydrolase 1 (Homo sapiens), sequence (O94782 whole entry, looked up): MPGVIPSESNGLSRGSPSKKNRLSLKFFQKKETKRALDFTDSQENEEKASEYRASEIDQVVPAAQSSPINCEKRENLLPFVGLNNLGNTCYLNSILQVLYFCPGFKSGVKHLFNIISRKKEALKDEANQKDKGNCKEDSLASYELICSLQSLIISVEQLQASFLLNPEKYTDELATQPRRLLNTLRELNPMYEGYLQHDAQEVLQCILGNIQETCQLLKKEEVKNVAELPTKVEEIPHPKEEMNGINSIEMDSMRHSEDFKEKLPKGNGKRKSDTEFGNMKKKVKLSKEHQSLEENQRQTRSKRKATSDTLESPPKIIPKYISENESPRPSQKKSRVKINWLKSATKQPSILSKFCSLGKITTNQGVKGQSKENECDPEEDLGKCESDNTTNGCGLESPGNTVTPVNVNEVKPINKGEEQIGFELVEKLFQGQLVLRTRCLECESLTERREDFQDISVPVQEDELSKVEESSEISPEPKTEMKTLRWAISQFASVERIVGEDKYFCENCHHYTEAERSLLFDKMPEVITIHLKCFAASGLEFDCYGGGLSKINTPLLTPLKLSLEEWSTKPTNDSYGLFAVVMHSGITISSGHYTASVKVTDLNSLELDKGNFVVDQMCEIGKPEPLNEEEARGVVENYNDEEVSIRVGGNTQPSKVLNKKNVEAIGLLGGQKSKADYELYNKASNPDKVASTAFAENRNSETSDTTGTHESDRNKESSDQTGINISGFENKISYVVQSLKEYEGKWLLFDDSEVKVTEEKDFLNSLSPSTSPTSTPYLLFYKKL
Lysosomal acid glucosylceramidase (Homo sapiens), sequence (P04062 whole entry, looked up): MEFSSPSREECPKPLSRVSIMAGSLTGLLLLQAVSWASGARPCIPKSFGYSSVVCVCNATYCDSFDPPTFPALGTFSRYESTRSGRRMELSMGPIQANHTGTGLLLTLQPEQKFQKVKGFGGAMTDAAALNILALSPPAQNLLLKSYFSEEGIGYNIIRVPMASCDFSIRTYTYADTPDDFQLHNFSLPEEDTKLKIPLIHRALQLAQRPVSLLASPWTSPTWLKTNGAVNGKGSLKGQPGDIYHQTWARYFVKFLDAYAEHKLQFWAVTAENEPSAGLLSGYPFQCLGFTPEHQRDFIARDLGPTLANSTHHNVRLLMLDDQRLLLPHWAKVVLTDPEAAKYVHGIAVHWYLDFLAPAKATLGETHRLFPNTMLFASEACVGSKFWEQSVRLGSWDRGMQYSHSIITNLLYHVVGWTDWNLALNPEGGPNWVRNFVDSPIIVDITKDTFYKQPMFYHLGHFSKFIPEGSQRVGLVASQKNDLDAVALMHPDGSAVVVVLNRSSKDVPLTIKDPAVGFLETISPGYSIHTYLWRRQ
3',5'-cyclic-AMP phosphodiesterase 4B (Homo sapiens), sequence (Q07343 whole entry, looked up): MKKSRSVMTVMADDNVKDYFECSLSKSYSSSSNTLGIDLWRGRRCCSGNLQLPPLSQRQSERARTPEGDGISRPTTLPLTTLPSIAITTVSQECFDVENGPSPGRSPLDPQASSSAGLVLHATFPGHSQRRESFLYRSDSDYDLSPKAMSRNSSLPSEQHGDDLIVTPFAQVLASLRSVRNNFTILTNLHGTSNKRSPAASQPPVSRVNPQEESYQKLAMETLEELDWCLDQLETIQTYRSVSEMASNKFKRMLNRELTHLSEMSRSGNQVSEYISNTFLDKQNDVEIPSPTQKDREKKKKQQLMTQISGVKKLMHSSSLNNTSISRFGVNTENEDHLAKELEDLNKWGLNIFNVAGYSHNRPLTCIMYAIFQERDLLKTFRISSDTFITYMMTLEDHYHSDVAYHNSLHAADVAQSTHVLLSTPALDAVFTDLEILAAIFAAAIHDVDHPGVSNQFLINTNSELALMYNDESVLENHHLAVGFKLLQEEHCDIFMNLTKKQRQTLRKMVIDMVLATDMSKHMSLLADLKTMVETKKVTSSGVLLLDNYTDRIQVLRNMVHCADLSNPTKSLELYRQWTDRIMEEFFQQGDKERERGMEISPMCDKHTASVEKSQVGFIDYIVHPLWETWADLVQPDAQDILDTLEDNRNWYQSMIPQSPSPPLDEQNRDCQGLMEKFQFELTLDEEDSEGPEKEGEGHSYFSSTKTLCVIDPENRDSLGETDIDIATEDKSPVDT
Cytochrome P450 2C9 (Homo sapiens), sequence (P11712 whole entry, looked up): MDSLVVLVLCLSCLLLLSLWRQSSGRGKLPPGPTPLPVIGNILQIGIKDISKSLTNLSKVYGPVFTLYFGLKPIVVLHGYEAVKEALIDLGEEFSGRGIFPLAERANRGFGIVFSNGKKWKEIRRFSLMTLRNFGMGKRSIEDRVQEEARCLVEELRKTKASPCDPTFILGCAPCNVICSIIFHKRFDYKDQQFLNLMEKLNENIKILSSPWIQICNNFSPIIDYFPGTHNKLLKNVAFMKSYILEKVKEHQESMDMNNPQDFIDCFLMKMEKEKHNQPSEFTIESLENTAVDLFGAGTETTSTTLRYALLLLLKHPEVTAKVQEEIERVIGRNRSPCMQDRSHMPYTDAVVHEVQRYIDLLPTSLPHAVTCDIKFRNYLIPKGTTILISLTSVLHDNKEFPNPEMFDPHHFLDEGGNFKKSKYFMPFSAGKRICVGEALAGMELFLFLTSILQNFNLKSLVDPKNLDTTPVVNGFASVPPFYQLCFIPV

On to `CC(=O)NCCNc1ncnc2ccc(-c3cccc(NS(C)(=O)=O)c3)cc12`, for which the Potency is > 11.4 µM (inactive) in [1]; > 46 µM (inactive) in [5]; > 46 µM (inactive) in assay [6]; 12.6 µM (active) in [11]; 12.6 µM (active) in assay [12]; 8.91 µM (active) in assay [13]. For the same molecule, the activity change, negative = inhibition in assay [2] was 3.51% (inactive); in [3], 7.81% (inactive); in assay [10] it was 1.93% (inactive). The activity, negative = inhibition in [4] was 6.44% (inactive). Also, the outcome in assay [7] was inactive. The Potency entry in assay [8], in assay [9], in assay [14] and in assay [15] was “inactive” in each case. For the same molecule, the max response was 24.3% in assay [10] (setting [17]) and 24.6% in assay [10] (setting [18]).
With `CN(C)c1ncc2nc(-c3cc(F)cc(F)c3)c(=O)n(C3CC3)c2n1`, the values for the Potency in assay [1] and in assay [6] were > 11.4 µM (inactive) and > 46 µM (inactive), respectively. Moreover, the activity change, negative = inhibition was 5.31% (inactive) in assay [2], -6.61% (inactive) in assay [3] and 6.95% (inactive) in [10]. Also, the activity, negative = inhibition in [4] is 10.2% (inactive). Further, the molecule was classed as inactive in assay [7]. Besides, the Potency result in [8], in [11], in assay [12], in assay [13], in [14] and in [15] was “inactive” throughout. Also, the max response in assay [10] (setting [17]) stood at 8.84%; in assay [10] (setting [18]), 14.6%.
In the case of `COc1cccc(Cn2c(=O)c(-c3ccc(F)cc3)nc3cnc(N(C)C)nc32)c1`, the Potency was > 11.4 µM (inactive) in [1], > 9.22 µM (inactive) in assay [5] and > 46 µM (inactive) in assay [6]. Also, the activity change, negative = inhibition in assay [2] was 12% (inactive); in assay [3] it was 9.76% (inactive); in assay [10] it was 7.91% (inactive). In addition, the activity, negative = inhibition in assay [4] was -3.48% (inactive). The molecule was classed as inactive in [7]. In addition, the Potency entry in assay [8], in [11], in assay [12], in assay [13], in [14] and in [15] was “inactive” each time. For the same molecule, the max response in [10] (setting [17]) turned out to be 20.9%; in assay [10] (setting [18]) it was 28.6%.
For the molecule `Cc1cnc(CNc2ncncc2-c2cccnc2)cn1`, the Potency was > 11.4 µM (inactive) in assay [1], > 46 µM (inactive) in assay [5] and > 46 µM (inactive) in assay [6]. For the same molecule, the activity change, negative = inhibition in assay [2] is 12.8% (inactive); in assay [3], -0.272% (inactive); in [10] it was 5.94% (inactive). Also, in [4], the activity, negative = inhibition was 0.806% (inactive). Besides, in assay [7], the call was inactive. The Potency entry in [8], in assay [11], in assay [12], in assay [13], in assay [14] and in [15] was “inactive” each time. The values for the max response in assay [10] (setting [17]) and in assay [10] (setting [18]) were 29.4% and 33.4%, respectively.
Consider `Cc1nc2cnc(N(C)C)nc2n(C[C@H]2CCCO2)c1=O`, for which the Potency was > 11.4 µM (inactive) in assay [1] and > 46 µM (inactive) in assay [6]. Besides, the activity change, negative = inhibition is -5.35% (inactive) in [2], -4.67% (inactive) in [3] and 2.86% (inactive) in assay [10]. Besides, the activity, negative = inhibition in assay [4] is -0.622% (inactive). Moreover, the molecule was called inactive in [7]. In addition, the max response in assay [10] (setting [17]) stood at 10.5%; in assay [10] (setting [18]), 13.4%. The Potency entry in assay [11], in [12], in assay [13], in assay [14] and in [15] was “inactive” throughout.
`COCCn1c(=O)c(-c2cccc(C#N)c2)nc2cnc(Oc3ccccc3)nc21`: the Potency was > 11.4 µM (inactive) in assay [1], > 9.22 µM (inactive) in [5], > 46 µM (inactive) in assay [6] and 7.94 µM (active) in assay [16]. The activity change, negative = inhibition in [2] is -13% (inactive); in assay [3] it was 2.72% (inactive); in [10] it was -5.58% (inactive). Further, the activity, negative = inhibition in assay [4] was -11.3% (inactive). Also, in [7], the call was inactive. Besides, the Potency result in [8], in assay [9], in assay [11], in assay [12], in assay [13] and in [14] was “inactive” throughout. The Potency entry in assay [15] was “inactive”. For the same molecule, the max response was -1.86% in [10] (setting [17]) and -8.56% in [10] (setting [18]).
